Measured values: PubChem BioAssay AID489012 (National Center for Advancing Translational Sciences (NCATS), 2010)
Results filed as inconclusive are left out. Active and inactive are the calls of the source. Calls come from the whole dose curve; as a rule, active = well fitted activation curve with a large enough effect; inconclusive = small, poorly fitted or top-dose-only effect; inactive = no such curve, though single readings can be large or run the other way.
Note: nearly all actives have a fitted effect of over 65% in size.
Potency is the fitted concentration of half-maximal effect.
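Throughout, for activation: cAMP rise lowers the TR-FRET signal in lysed cells with PDE4 inhibitor present; 0% = buffer-only basal and 100% = 29 nM porcine relaxin.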

What follows are compounds tested against Relaxin receptor 1 (Homo sapiens) (UniProt Q9HBX9) (assay: qHTS Assay for Agonists of the Relaxin Receptor RXFP1: RXFP1 Hit Validation). Conditions: HEK293T-RXFP1 cAMP TR-FRET, 30 min; series mostly up to 115 µM; activation: at the top concentration.
Sequence of Relaxin receptor 1 (Homo sapiens) (Q9HBX9 whole entry, looked up): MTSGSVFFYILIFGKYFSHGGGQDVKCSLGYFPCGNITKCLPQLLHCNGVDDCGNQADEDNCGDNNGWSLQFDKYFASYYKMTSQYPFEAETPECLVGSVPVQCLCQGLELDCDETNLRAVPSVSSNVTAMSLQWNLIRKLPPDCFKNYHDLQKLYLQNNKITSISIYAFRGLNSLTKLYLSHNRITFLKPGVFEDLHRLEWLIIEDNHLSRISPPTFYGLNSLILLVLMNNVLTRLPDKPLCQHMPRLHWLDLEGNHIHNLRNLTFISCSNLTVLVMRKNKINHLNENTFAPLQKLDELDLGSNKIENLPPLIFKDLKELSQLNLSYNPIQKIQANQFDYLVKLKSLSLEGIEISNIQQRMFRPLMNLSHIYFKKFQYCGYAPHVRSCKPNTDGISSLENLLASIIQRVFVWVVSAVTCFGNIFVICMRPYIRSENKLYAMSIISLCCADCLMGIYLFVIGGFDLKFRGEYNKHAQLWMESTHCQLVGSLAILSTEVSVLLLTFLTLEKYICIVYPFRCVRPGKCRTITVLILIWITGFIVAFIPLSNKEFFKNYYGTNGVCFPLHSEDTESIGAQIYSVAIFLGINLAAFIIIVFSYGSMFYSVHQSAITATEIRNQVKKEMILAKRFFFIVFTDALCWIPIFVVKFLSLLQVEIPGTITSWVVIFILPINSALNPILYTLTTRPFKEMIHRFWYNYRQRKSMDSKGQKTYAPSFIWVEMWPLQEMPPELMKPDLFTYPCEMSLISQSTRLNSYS
In the case of Cc1cc(C)nc(NS(=O)(=O)c2ccc(N3C(=O)c4ccccc4C3=O)cc2)n1, the Potency is reported as 29.8 µM (active). In the case of CC1CCN(S(=O)(=O)c2ccc3nc(N4CCN(c5ccccc5)CC4)ccc3c2)CC1, the Potency is reported as 12.3 µM (active). Cc1ccc(C(=O)Nc2cccc(C(F)(F)F)c2)cc1NC(=O)c1cnnc2ccccc12 was tested, and the “activation” value was 7.81% (inactive). CCN(CC)S(=O)(=O)c1cccc(N=Nc2c(O)c3ccccc3oc2=O)c1 was tested, and the Potency was 21.9 µM (active). In the case of CC1(C)Cc2c(sc3c2c2ncnn2c2nnc(SCC(=O)NCc4ccco4)n32)CO1, the Potency is reported as 6.16 µM (active). Cn1c(N)c(C(=O)CSc2nn(-c3ccc(F)cc3)c(=S)s2)c(=O)n(C)c1=O was tested, and the Potency was 21.8 µM (active). For O=C(NCc1nnc2c(C(F)(F)F)cc(Cl)cn12)c1cccnc1, the “activation” value was 24.5% (inactive). With O=C(CSc1ccc2nnc(-c3ccncc3)n2n1)NCC1CCCO1 (stereo unspecified) the “activation” value was 27% (inactive). In the case of Cc1nn(CC(=O)NCCN2CCOCC2)c(=O)c2cc3sccc3n12, the “activation” value is reported as 18.1% (inactive). In the case of CCN(CC)CCCCCC(=O)Nc1ccccc1C(=O)Nc1ccccc1, the “activation” value is reported as -3.6% [at 125 µM] (inactive). With c1ccc(COn2nnc3ccccc32)c(COn2nnc3ccccc32)c1 the “activation” value was 7.76% [at 45 µM] (inactive). In the case of Nc1ncnc2c1ncn2C1OC(CO)C(O)C1O (stereo unspecified), the Potency is reported as 1.74 µM (active). In the case of Nc1ncnc2c1ncn2[C@@H]1O[C@H](COS(=O)(=O)O)[C@@H](O)[C@H]1O, the Potency is reported as 6.9 µM (active). In the case of O=C(CN1C(=O)c2cccc3cccc(c23)C1=O)NCCN1CCOCC1, the “activation” value is reported as 28.1% [at 45 µM] (inactive). In the case of CCOC(=O)c1sc(=NC(=O)c2ccc(S(=O)(=O)N(C)c3ccccc3)cc2)n(C)c1C, the Potency is reported as 19.4 µM (active). With Cc1ccc(CN(C)C(=O)c2ccccc2NC(=O)c2ccccc2)o1 the “activation” value was -3.25% [at 125 µM] (inactive). In the case of O=C(NCCOC(=O)c1ccc([N+](=O)[O-])cc1)c1cccnc1, the “activation” value is reported as 26.3% (inactive). In the case of COCCNC(=O)NC(=O)COC(=O)C12CC3CC(CC(NC(C)=O)(C3)C1)C2, the “activation” value is reported as 2.8% [at 45 µM] (inactive). Cc1cccn2c(=O)c3cc(C(=O)NC4CCCC4)c(=N)n(CCCN4CCOCC4)c3nc12 was tested, and the “activation” value was 22.6% (inactive). For COc1cc(Cl)c(C)cc1NC(=O)c1ccc2c(c1)OCO2, the “activation” value was -3.24% [at 45 µM] (inactive). For COc1ccc(OC)c(CNC(=O)C2CCN(C(=O)N(C)C)CC2)c1, the “activation” value was -4.27% (inactive). With O=C(Nc1ccccc1C(=O)Nc1ccc(F)cc1)c1ccco1 the “activation” value was -0.753% [at 125 µM] (inactive). O=C(O)CCC(=O)N1CCN(c2nc(-c3ccccc3Cl)c3cc(Br)ccc3n2)CC1 was tested, and the “activation” value was 28.4% [at 45 µM] (inactive). For Nc1c(Cl)cc(-c2[nH]c3cc(C(=O)NCCO)ccc3c(=O)c2O)cc1Cl, the Potency was 34.6 µM (active). CC(C)n1c(CN2CCN(C(=O)c3ccco3)CC2)nc2c1c(=O)n(C)c(=O)n2C was tested, and the “activation” value was 28.8% (inactive). With O=C(NC1CCCCCC1)c1cc2c(=O)n3ccccc3nc2s1 the Potency was 34.6 µM (active). COc1ccccc1NC(=O)c1sc2nc3n(c(=O)c2c1C)CCC3 was tested, and the “activation” value was 7.23% [at 45 µM] (inactive). In the case of COc1cccc(C(=O)CSc2nnc(-c3cc(OC)cc(OC)c3)o2)c1, the Potency is reported as 13.8 µM (active). For Cc1ccnc(NS(=O)(=O)c2ccc(N3C(=O)c4ccccc4C3=O)cc2)n1, the Potency was 18.8 µM (active). In the case of CCN(CC)S(=O)(=O)c1ccc(N2CCOCC2)c(NC(=O)c2cc([N+](=O)[O-])ccc2Cl)c1, the “activation” value is reported as 14.6% (inactive). In the case of Cc1ccccc1NC(=O)CNc1ccccc1C(=O)NCc1ccco1, the “activation” value is reported as 5.5% [at 125 µM] (inactive). For NC(=O)c1ccccc1NC(=O)CC12CC3CC(CC(C3)C1)C2, the “activation” value was -7.81% [at 125 µM] (inactive). In the case of COc1ccc(S(=O)(=O)Nc2ccccn2)c(C)c1C, the “activation” value is reported as 1.99% [at 45 µM] (inactive). For CCOc1ccc2cc(C#N)c(SCC(=O)NC(C)CC)nc2c1 (stereo unspecified), the Potency was 4.88 µM (active). In the case of CCN(CC)CCCN1C=C2C(=O)C(C)(OC(=O)C3CCCC3)C(=O)C=C2C=C1c1ccsc1 (stereo unspecified), the “activation” value is reported as -3.64% (inactive). Cc1ccc(CNC(=O)CCc2nnc3ccc(N4CCC5(CC4)OCCO5)nn23)cc1 was tested, and the “activation” value was 25.6% (inactive).
